In PubChem BioAssay one finds composite z-score and z-score data, which are given here for five molecules.

Active and inactive are the calls of the source.

For test [1], the system named is Plasmodium falciparum Sir2 (PF13_0152, Sir2A). The test can be described thus: Plasmodium falciparum Sir2A binding compounds – biochemical, small-molecule microarray, 635 nm fluorescence, primary screen (AID 1098).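 Further: score merges spot fluorescence intensity with its signal-to-noise ratio.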 To be noted: fluorescence 635 nm, higher = more signal.
The nature of test [2]: probe aDKK1 binding to arrayed compounds – biochemical, biotinylated probe, 635/667 nm fluorescence, primary screen (AID 1099).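 Further: score merges 667nm spot fluorescence with signal to noise across triplicate slides.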 The following applies: small-molecule microarray, higher = more signal.
Test [3] in a line: probe aCHRDL2 binding to arrayed compounds – biochemical, biotinylated probe, 635/667 nm fluorescence, primary screen (AID 1100). To be noted: small-molecule microarray, higher = more signal.
Test [4] in a line: change in splice reporter luminescence, either direction, cell-based, HEK293, spliceosome inhibition project, primary screen (AID 1101).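 Further: HEK293 cells carrying a splicing-competent luciferase reporter gene; test concentration not given here.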 To be noted: HEK293 splicing luciferase reporter, 24 h, higher = more signal, called active from +8 up or from −8 down. (A reporter such as luciferase makes a cellular process visible.)
Test [5] deals with Fibroblast growth factor 10 (Homo sapiens) (UniProt O15520). Put plainly: compounds binding fibroblast growth factor 10 – biochemical, small-molecule microarray, 635 nm fluorescence, primary screen (AID 1102). To be noted: FGF10 binding, fluorescence 635 nm, higher = more signal.
In test [6] the test system is glycogen synthase kinase-3 (GSK3A per assay name; protocol says GSK3B). Put plainly: compounds binding glycogen synthase kinase-3 – biochemical, small-molecule microarray, 635 nm fluorescence, GSK3A, primary screen (AID 1103). Further: the record names both GSK3A and GSK3B. To be noted: fluorescence 635 nm, higher = more signal.
For test [7], the target named is Epidermal growth factor receptor (Homo sapiens) (UniProt P00533). The test can be described thus: compounds binding epidermal growth factor receptor – biochemical, small-molecule microarray, 635 nm fluorescence, primary screen (AID 1104).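 Further: score merges 667 nm emission intensity with spot signal to noise over triplicate slides.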 The following applies: EGFR binding, higher = more signal.
In test [8] the target is Follistatin-related protein 3 (Homo sapiens) (UniProt O95633). Put plainly: compounds binding follistatin-related protein 3 – biochemical, small-molecule microarray, 635 nm fluorescence, primary screen (AID 1105).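 Further: score merges emission near 667 nm and signal to noise per printed spot across three slides.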 The following applies: FSTL3 binding, higher = more signal.
Test [9] deals with Dickkopf-related protein 1 (Homo sapiens) (UniProt O94907). Put plainly: small molecules binding DKK1 protein – biochemical, small-molecule microarray, 635 nm fluorescence scan, primary screen (AID 1106).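 Further: score merges emission near 667 nm with signal to noise over three replicate slides.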 To be noted: higher = more signal.
Test [10] concerns Inhibin beta A chain (activin A). The test can be described thus: small molecules binding activin A – biochemical, small-molecule microarray, 635 nm fluorescence scan, primary screen (AID 1107).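 Further: mouse activin A protein probed at 4.33 µg/mL on printed slides; score merges bound-protein fluorescence near 667 nm with spot signal-to-noise.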 The following applies: INHBA, higher = more signal.
For test [11], the system named is Human papillomavirus type 1a protein E7 (residues 44-93). Put plainly: small molecules binding HPV E7 44-93 – biochemical, small-molecule microarray, residues 44-93, 635 nm fluorescence, primary screen (AID 1108).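 Further: E7 fragment applied at 1 µg/mL in TBST for 1 h at 4 C; score combines spot fluorescence with its signal to noise ratio.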 To be noted: fluorescence 635 nm, higher = more signal.
A short description of test [12]: hepatitis C replication reporter changes, two-sided – Huh7 cells, luciferase reporter, HCV replication inhibitor project, primary screen (AID 1109).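 Further: huh7 hepatoma cells harbouring a luciferase neomycin HCV replicon reporter; luciferase luminescence as measure of HCV replicon replication; test concentration not given here.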 To be noted: Huh7 HCV replicon luciferase reporter, 48 h; higher = more signal.
Test [13] deals with Left-right determination factor 2 (Homo sapiens) (UniProt O00292). Put plainly: small molecules binding LEFTY2 protein – biochemical, small-molecule microarray, 635 nm fluorescence scan, primary screen (AID 1110). To be noted: higher = more signal.
Test [14] has as its target Calmodulin-1 (Homo sapiens) (UniProt P0DP23). Put plainly: small molecules binding calmodulin-1 with EGTA – biochemical, small-molecule microarray, Cy5-labelled CALM1, profiling panel (AID 1111).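 Further: labelled calmodulin applied in Tris saline Tween buffer holding calcium plus EGTA and DTT.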 The following applies: Cy5-CALM1 binding fluorescence, higher = more signal.
Test [15] has the same target. The test can be described thus: small molecules binding Ca-loaded calmodulin-1 – biochemical, small-molecule microarray, Cy5-labelled CALM1, plus calcium, artefact control for SMM control-protein annotation, profiling panel (AID 1112).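 Further: score merges spot fluorescence with signal to noise from triplicate slides.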 The following applies: Cy5-CALM1 binding fluorescence, higher = more signal.
Test [16] in a line: probe aWnt5a binding to arrayed compounds – biochemical, biotinylated probe, 635/667 nm fluorescence, primary screen (AID 1113).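 Further: score merges 667 nm fluorescence intensity with signal-to-noise per printed feature.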 To be noted: small-molecule microarray, higher = more signal.
Test [17] in a line: probe aShh binding to arrayed compounds – biochemical, biotinylated probe, 635/667 nm fluorescence, primary screen (AID 1114).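 Further: probe is biotin-labelled aShh protein from a stem cell growth factor screen; measures binding of labelled protein to compounds printed on the slide; score merges feature fluorescence at 667 nm with signal-to-noise.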 The following applies: small-molecule microarray, higher = more signal.
A short description of test [18]: probe aNog binding to arrayed compounds – biochemical, biotinylated probe, 635/667 nm fluorescence, primary screen (AID 1115).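 Further: probe is biotinylated aNog protein used at 0.15 µg/mL for 1 h at 4 C; z-score combines 667 nm fluorescence of each spot with its signal to noise.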 The following applies: small-molecule microarray, higher = more signal.
Test [19] has as its target Torsin-1A-interacting protein 1 (Homo sapiens) (UniProt Q5JTV8). Put plainly: compound microarray binding of lysate hLAP1 – cell lysate, small-molecule microarray, COS7 lysate, 635/667 nm fluorescence, primary screen (AID 1116). To be noted: 635 nm fluorescence, higher = more signal.
The target in test [20] is Alpha-bungarotoxin (Bungarus multicinctus) (UniProt P60615). Put plainly: compounds binding labelled alpha-BTX control protein – biochemical, small-molecule microarray, Alexa647 label, 635/667 nm fluorescence, artefact control for SMM control protein annotation, profiling panel (AID 1117). The following applies: alpha-BTX-A647 binding fluorescence, higher = more signal.
Alpha-bungarotoxin (Bungarus multicinctus), sequence (P60615 whole entry, looked up): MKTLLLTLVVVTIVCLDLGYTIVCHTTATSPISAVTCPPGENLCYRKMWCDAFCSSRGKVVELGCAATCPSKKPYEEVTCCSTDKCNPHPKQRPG

Follistatin-related protein 3 (Homo sapiens), sequence (O95633 whole entry, looked up): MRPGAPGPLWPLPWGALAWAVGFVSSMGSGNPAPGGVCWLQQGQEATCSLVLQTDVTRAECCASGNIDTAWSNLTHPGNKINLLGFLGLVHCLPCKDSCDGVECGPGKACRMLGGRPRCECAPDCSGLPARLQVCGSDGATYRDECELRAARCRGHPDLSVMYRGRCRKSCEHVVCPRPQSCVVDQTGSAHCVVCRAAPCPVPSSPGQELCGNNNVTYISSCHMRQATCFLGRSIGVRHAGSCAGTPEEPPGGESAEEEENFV
Epidermal growth factor receptor (Homo sapiens), sequence (P00533 whole entry, looked up): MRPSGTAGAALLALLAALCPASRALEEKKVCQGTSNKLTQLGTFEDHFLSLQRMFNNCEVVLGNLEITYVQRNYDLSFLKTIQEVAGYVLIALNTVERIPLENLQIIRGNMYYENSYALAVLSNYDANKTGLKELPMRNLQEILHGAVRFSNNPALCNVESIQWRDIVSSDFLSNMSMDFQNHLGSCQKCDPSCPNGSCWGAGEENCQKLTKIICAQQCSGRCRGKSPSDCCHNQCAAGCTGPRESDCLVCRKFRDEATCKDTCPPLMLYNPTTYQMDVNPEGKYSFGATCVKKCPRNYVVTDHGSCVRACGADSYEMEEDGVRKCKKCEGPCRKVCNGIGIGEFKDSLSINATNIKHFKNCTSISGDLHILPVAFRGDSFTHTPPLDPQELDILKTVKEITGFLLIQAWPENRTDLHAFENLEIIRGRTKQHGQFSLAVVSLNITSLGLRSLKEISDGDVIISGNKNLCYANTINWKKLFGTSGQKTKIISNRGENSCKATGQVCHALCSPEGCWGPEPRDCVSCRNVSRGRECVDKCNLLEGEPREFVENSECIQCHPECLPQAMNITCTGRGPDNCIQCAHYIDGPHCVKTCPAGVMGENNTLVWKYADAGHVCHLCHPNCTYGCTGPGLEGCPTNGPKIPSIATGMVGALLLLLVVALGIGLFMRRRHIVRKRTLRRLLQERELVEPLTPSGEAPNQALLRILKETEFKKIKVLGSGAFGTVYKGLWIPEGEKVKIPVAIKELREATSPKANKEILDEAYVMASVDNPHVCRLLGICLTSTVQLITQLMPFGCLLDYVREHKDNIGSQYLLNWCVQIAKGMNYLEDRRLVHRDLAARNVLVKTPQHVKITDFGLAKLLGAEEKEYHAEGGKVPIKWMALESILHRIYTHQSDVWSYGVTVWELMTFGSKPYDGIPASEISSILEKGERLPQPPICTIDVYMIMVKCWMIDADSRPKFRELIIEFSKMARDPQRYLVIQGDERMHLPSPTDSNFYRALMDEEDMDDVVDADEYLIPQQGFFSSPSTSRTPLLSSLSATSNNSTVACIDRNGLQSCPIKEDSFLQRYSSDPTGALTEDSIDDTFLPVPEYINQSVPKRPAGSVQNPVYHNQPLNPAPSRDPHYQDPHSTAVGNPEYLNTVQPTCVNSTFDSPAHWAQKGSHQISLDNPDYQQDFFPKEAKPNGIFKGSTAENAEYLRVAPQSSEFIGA
Fibroblast growth factor 10 (Homo sapiens), sequence (O15520 whole entry, looked up): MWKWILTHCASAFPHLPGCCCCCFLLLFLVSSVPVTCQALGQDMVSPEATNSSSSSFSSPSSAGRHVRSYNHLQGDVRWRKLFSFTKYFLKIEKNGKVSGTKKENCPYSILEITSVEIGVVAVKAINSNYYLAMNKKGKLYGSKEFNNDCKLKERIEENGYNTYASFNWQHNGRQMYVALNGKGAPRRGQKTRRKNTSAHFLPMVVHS
Torsin-1A-interacting protein 1 (Homo sapiens), sequence (Q5JTV8 whole entry, looked up): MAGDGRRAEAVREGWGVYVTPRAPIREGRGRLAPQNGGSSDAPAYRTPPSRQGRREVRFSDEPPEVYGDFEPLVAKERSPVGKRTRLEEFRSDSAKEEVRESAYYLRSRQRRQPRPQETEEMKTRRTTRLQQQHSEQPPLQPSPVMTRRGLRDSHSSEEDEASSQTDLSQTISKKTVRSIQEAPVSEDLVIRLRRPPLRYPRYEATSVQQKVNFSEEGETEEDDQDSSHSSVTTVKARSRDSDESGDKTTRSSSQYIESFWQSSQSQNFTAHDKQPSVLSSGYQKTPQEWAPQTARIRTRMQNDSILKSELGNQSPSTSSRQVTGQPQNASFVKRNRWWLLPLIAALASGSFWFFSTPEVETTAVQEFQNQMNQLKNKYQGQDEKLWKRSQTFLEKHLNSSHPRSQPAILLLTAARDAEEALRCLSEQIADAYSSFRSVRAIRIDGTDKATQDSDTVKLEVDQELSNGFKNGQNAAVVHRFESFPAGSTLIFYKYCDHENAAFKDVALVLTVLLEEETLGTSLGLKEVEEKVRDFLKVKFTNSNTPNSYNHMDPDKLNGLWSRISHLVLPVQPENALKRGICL
Left-right determination factor 2 (Homo sapiens), sequence (O00292 whole entry, looked up): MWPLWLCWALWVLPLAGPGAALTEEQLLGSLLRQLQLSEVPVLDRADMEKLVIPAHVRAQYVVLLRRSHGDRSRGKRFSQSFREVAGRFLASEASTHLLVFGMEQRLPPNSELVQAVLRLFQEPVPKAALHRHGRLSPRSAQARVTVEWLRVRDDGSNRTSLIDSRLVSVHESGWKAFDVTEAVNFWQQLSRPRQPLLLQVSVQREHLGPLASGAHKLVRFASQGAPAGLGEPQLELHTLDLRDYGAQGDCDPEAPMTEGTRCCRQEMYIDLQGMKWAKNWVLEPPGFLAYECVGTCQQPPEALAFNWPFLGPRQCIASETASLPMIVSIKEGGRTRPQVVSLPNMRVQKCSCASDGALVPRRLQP
Dickkopf-related protein 1 (Homo sapiens), sequence (O94907 whole entry, looked up): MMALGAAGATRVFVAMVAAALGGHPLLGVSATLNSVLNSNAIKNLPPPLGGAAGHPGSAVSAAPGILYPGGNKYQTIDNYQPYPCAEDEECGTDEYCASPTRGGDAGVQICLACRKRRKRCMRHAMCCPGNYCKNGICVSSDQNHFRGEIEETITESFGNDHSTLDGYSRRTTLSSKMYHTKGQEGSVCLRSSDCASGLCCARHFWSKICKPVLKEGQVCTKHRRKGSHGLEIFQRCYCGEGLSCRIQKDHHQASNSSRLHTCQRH

For the molecule `CC(C)(C)OC(=O)CC[C@]1(C(=O)N2CCCCC2)N=C(c2ccc(OCCCO)cc2)O[C@H]1c1ccccc1N=[N+]=[N-]`, the composite z-score in [1] stood at 0.668; in test [2], 0.639; in test [3] it was 0.869; in test [5], 0.968; in test [6] it was 0.736; in test [7] it was 0.6. The composite z-score is 0.81 in [8]; -0.135 in test [9]; 1.34 in test [10]; 1.43 in test [11]; 0.376 in [13]; 2.25 in test [14]. Also, the composite z-score in [15] was 1.38; in test [16], 0.152; in test [17], -0.385; in test [18], 0.207; in test [19] it was 1.47; in test [20], 0.823. The z-score in test [4] is -1.37 (inactive); in test [12] it was 0.6.

As for `CCN(CC)c1ccc(N2CC=CC34O[C@@H]5/C=C\CCCOC(=O)C5[C@H]3C(=O)N(C(CO)C(C)C)[C@@H]4C2=O)cc1` (stereo not given in full), the composite z-score in test [1] was 1.23; in [2] it was -0.252; in test [3], -0.0922; in [5], -0.711; in test [6], -0.748; in [7], -1.05. For the same molecule, the composite z-score in test [8] was -0.8; in test [9] it was -0.681; in test [10] it was 1.11; in test [11], -0.22; in [13], -0.393; in test [14], -0.956. In addition, the composite z-score in test [15] is -1.15; in test [16], -0.0758; in [17], -0.221; in test [18], -0.164; in test [19] it was -0.0861; in test [20], -0.692. Moreover, the z-score is 0.167 (inactive) in [4] and -0.132 in test [12].

Regarding `C=C[C@H](C)[C@@H](O)c1ccc(O)c2ccccc12`, the composite z-score was 1.43 in [1]; -0.302 in test [2]; -0.0488 in [3]; -0.152 in test [5]; -0.61 in [6]; -0.775 in test [7]. Besides, the composite z-score in [8] was -0.189; in test [9], 0.0078; in test [10], 1.28; in test [11], -0.899; in test [13], -0.187; in test [14] it was -1.15. For the same molecule, the composite z-score in test [15] is -0.975; in [16] it was -0.175; in test [17], -0.221; in test [18] it was -0.689; in test [19] it was -0.438; in [20], 0.465. Also, the z-score in test [4] is -0.0352 (inactive); in test [12], -2.

As for `O=C(CS)NCCCCCCNC(=O)[C@H]1C[C@H]2C(=O)NCC(=O)N2[C@H]1c1ccc(O)cc1`, the composite z-score in test [1] was 0.576; in [2], -0.213; in test [3] it was 0.694; in test [5], -0.175; in [6], -0.607; in [7], -0.606. In addition, the composite z-score in test [8] was -0.46; in test [9], 0.22; in test [10], -0.58; in [11], -0.175; in test [13], -0.571; in [14] it was -0.156. For the same molecule, the composite z-score in test [15] was 0.802; in [16], -0.171; in [17] it was -0.286; in [18], -0.379; in test [19] it was -0.633; in test [20], 0.136. For the same molecule, the z-score in test [4] was -0.295 (inactive); in test [12] it was -0.344.

As to `CO[C@H]1O[C@H](CO)[C@@H](OC(=O)Nc2ccc3c(c2)OCO3)[C@H](OC(=O)Nc2ccccc2)[C@H]1OC(=O)Nc1ccccc1`, the composite z-score is 1.48 in [1]; 0.132 in test [2]; 0.398 in [3]; 0.892 in [5]; 1.29 in test [6]; -0.0701 in [7]. The composite z-score in test [8] is 0.848; in test [9] it was 0.295; in test [10] it was 0.395; in test [11] it was 1.5; in test [13], 0.0544; in [14] it was 1.36. Besides, the composite z-score in test [15] is -0.905; in test [16] it was -0.0519; in [17] it was 0.275; in [18], 0.909; in test [19] it was 1.47; in [20], 1.74. Also, the values for the z-score in test [4] and in [12] were 1.89 (inactive) and -3.44, respectively.
